Six compounds from PubChem BioAssay can be followed below.

The target in assay [1] is Pantothenate synthetase (Mycobacterium tuberculosis (strain ATCC 25618 / H37Rv)) (UniProt P9WIL5). In words: Recombinant Mtb pantothenate synthetase (PanC) inhibitors, coupled enzyme, confirmatory (AID 375; call rule not given here;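 note: 0% = full reaction with vehicle and 100% = no enzyme background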). As to conditions: coupled enzyme assay; at 10 µM, stronger effect = higher value.
Assay [2] in a line: reducers of endogenous Her2 protein level, primary screen, SKBR3 breast tumor cells, AlphaScreen, ATP viability (AID 461;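 active = Her2 level under about 52% in both replicate screens, with viability over 70% of control, limit read from the data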;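 for Her2 level: lower value means less Her2 protein in the cells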;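 for viability: percent of carrier control wells set as 100% viability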). The note with it: 18-24 h, measured here: SKBR3 viability, ATP luminescence, at 10 µM.
The target in assay [3] is Receptor tyrosine-protein kinase erbB-2 (Homo sapiens) (UniProt P04626). Described as above. The note with it: 18-24 h, at 10 µM, stronger effect = lower value.
Chain of Receptor tyrosine-protein kinase erbB-2 (Homo sapiens) (P04626 whole entry, looked up): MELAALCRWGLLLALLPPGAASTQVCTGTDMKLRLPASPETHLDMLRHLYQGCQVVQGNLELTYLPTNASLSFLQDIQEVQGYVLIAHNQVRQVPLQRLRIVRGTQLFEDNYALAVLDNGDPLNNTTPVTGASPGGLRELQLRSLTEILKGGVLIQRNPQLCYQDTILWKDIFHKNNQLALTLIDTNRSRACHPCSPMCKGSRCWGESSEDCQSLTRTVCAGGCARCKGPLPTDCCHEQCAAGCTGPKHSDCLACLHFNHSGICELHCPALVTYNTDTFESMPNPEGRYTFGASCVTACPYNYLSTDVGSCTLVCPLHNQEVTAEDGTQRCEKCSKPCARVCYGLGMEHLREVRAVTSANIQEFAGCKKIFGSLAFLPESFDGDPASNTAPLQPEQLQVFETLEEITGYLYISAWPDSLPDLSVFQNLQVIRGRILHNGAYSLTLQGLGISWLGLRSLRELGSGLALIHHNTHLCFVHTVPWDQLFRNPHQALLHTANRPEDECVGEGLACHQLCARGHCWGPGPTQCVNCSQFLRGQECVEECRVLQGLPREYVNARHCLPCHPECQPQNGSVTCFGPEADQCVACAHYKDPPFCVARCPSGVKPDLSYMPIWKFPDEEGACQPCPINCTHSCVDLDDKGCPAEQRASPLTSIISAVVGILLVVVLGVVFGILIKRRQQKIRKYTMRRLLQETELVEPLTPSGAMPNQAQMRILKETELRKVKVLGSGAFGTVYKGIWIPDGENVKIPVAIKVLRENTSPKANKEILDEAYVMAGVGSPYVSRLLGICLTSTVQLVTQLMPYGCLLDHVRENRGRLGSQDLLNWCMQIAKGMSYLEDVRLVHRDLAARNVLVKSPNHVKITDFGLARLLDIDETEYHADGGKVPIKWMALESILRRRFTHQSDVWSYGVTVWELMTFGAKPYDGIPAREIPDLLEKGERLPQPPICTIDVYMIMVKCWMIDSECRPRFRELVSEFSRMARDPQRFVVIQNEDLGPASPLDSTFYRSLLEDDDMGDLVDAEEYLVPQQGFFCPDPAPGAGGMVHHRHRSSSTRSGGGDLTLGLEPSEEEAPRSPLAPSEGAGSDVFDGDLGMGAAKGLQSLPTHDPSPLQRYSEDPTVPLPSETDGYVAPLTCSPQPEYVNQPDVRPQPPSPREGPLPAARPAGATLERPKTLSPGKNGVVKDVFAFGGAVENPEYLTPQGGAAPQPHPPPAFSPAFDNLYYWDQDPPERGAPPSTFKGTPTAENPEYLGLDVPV
A short description of assay [4]: SK-BR-3 cell growth inhibitors, pilot screen, 24 h, human (AID 572;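 active = viability at or below 10% of carrier control in both of two separate runs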;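 note: compound exposure lasted between 18 and 24 h rather than exactly 24 h; 100% = carrier-treated control wells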). As to conditions: SK-BR-3 viability, CellTiter-Glo luminescence, at 10 µM, stronger effect = lower value.
Assay [5] can be described thus: HUVEC growth inhibition – cell-based, human, primary screen (AID 575;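 active = viability at or below 30% in both replicate assays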;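 note: 100% = median of untreated cell wells with 0.1% DMSO on each plate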). The note with it: HUVEC proliferation, CellTiter-Glo luminescence, 72 h; at 10 µM; stronger effect = lower value.
Assay [6] in a line: growth inhibitors of H69AR lung tumor, primary screen, human, duplicate replicates (AID 580;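 active = viability at or under a set limit in both replicates, limit being median viability minus 3 SD, cut at about 48% in these data, passing the limit was not always enough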;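 note: 100% = mean luminescence of untreated wells and 0% = no signal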). The note with it: H69AR lung tumor cells viability, ATP luminescence, 72 h; at 10 µM; stronger effect = lower value.
Assay [7] can be described thus: reversal of MRP1-mediated doxorubicin resistance, pilot screen, H69AR cells, doxorubicin co-treatment (AID 601;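 active = viability loss from added drug above about 55%, and viability with drug at most 40%, in both replicates, limit read from the data, passing the limit was not always enough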). The note with it: CellTiter-Glo, 72 h, at 10 µM; for differential viability (reversal): stronger effect = higher value.
Assay [8] in a line: 384-well plate pilot, post-Golgi transport modulator project, inhibition of yeast transport mutant growth (AID 636; in the data active = inhibition above about 31%). As to conditions: absorbance 615 nm, about 18 h, stronger effect = higher value.
Assay [9] can be described thus: growth suppression of yeast trafficking mutant, preliminary HTS, modulators of trafficking downstream of Golgi apparatus project, 1536-format plate, OD 615 nm (AID 637; in the data active = inhibition above about 30%). The note with it: yeast transport mutant growth, absorbance 615 nm, 18 h; stronger effect = higher value.
The nature of assay [10]: OD615 S. cerevisiae growth inhibition, permissive medium, pilot counter-assay, permissive growth control for S. cerevisiae lifespan shortening project (AID 705;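 active = growth inhibition above 25% in both replicates, a cutoff set 3 SD above the mean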). The note with it: OD615, 24 h, at 10 µM, stronger effect = higher value.
Assay [11] in a line: Restrictive medium S. cerevisiae growth inhibition, OD615, pilot screen of yeast lifespan reduction project, restrictive growth control (AID 706;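 active = growth inhibition above a set limit, 3 SD over mean compound inhibition, in both replicates, cut at about 43% in these data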;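 note: modified DeaD lifespan yeast strain shifted to restrictive glucose medium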). The note with it: OD615, 48 h, at 10 µM, stronger effect = higher value.
A short description of assay [12]: viability gain of MRP-1-high H69AR cells under doxorubicin, pilot screen, MRP-1 activator project, CellTiter-Glo, duplicate (AID 807;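 active = viability increase at or above a cutoff of the median across tested compounds plus 3 SD, cut at about 8.5% in these data, passing the limit was not always enough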;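 note: compound pretreatment 18-22 h then 72 h combined with doxorubicin; 0% = doxorubicin alone and 100% = vehicle without doxorubicin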). The note with it: H69AR viability with doxorubicin, CellTiter-Glo luminescence; at 10 µM; stronger effect = higher value.
The nature of assay [13]: growth suppression of beta-catenin knockout HCT116, pilot screen, human colon tumor cells (AID 823;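 active = cell viability at or below a set limit in both duplicate runs, the limit being the all-compound median minus 4 SD, cut at about 23% in these data, passing the limit was not always enough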;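 note: 0% = wells killed by 20 µM Hyamine and 100% = untreated DMSO cell wells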). The note with it: CellTiter-Glo, 60 h, at 10 µM, stronger effect = lower value.
Assay [14] can be described thus: growth suppression of PTEN-deleted HCT116, pilot screen, cell-based, HCT116 clonal line, CellTiter-Glo (AID 824;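 active = viability at or below 27.92% in each of two runs, the all-compound median minus 4 SD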;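 note: 0% = 20 µM Hyamine control and 100% = vehicle cell control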). The note with it: 60 h, at 10 µM, stronger effect = lower value.
Assay [15] is described as follows: inhibitors of the yeast RAM network, pilot screen, dse1pr::URA3 reporter, 5-FOA selection (AID 869).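 Note: 0% = DMSO wells with no growth and 100% = 10 µM 1-NA-PP1 with full growth; RAM network block rescues cells from 5-FOA so hits raise OD615 growth.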 As to conditions: S. cerevisiae dse1pr::URA3 5-FOA growth, OD615, 2 d, at 10 µM, stronger effect = higher value.
A short description of assay [16]: RAM signaling pathway blockade in yeast – S. cerevisiae, Pdr1DBD-CYC8 efflux-inhibited sensitized strain, primary screen (AID 1298;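 active = RAM network inhibition above 8.4% in each of two replicates, 3 SD over the compound average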;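 note: 0% = DMSO untreated cells without growth and 100% = 10 µM 1-NA-PP1 full growth; higher means more yeast growth rescued from 5-FOA killing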). As to conditions: S. cerevisiae cbk1-as DSE1-URA3 strain, 5-FOA growth OD615, 2 d; at 50 µM; stronger effect = higher value.
[17] abbreviates: H69AR cells + 2 uM doxorubicin, measured here: viability with 2 uM doxorubicin, stronger effect = lower value.
[18] abbreviates: H69AR cells, compound alone cytotoxicity.

SMILES strings stand for the structures. Inconclusive results are not listed. Activity calls are given as the source filed them.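 Rule for the calls, unless noted: active = inhibition over a set limit, the all-compound mean plus 3 SD, in both replicate runs; inconclusive = over that limit in just one replicate run; inactive = at or under that limit in both runs.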

Chain of Pantothenate synthetase (Mycobacterium tuberculosis (strain ATCC 25618 / H37Rv)) (P9WIL5 whole entry, looked up): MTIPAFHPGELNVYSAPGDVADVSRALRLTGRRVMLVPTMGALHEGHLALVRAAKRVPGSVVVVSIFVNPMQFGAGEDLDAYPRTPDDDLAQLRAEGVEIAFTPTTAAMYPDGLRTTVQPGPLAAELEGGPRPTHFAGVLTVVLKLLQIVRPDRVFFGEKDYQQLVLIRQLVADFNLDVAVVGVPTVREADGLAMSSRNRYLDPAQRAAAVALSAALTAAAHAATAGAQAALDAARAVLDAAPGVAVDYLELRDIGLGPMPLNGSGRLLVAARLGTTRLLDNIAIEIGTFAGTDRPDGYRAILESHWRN

Turning to `CN1CCN(c2nc3ccccc3c(=O)n2-c2ccccc2)CC1`, the inhibition was 0% (inactive) in [1], 0.64% (inactive) in assay [8], -1.17% (inactive) in assay [9] and 2.02% (inactive) in [15]. Also, the viability in assay [2] was 98.5%; in [4] it was 98.5% (inactive); in [5], 79.9% (inactive); in assay [6] it was 86.3% (inactive); in assay [7] (setting [17]), 89.6%; in [7] (setting [18]) it was 86.3%. Besides, the viability in [13] was 98.1% (inactive); in assay [14], 99.3% (inactive). Besides, the Her2 level in assay [3] is 104% (inactive). The differential viability (reversal) in assay [7] (H69AR cells + 2 uM doxorubicin) is -3.29% (inactive). Besides, the growth inhibition in assay [10] was -13.4% (inactive); in assay [11], -1.59% (inactive). For the same compound, the viability increase in assay [12] is -2.67% (inactive). Besides, in [16], the RAM network inhibition was 1.34% (inactive).
As to `C=CCOC(=O)COc1cc(C)cc2oc(=O)c3c(c12)CCC3`, the inhibition in assay [1] was 1% (inactive); in assay [8] it was -5.73% (inactive); in [9], -0.73% (inactive); in [15], 1.63% (inactive). For the same compound, the viability in [4] was 81% (inactive); in [5], 97.2% (inactive); in assay [6], 84.4% (inactive); in assay [7] (setting [17]), 86.7%; in assay [7] (setting [18]), 84.4%; in assay [13], 90.7% (inactive). Further, the viability in assay [14] was 99.4% (inactive). For the same compound, in assay [7] (H69AR cells + 2 uM doxorubicin), the differential viability (reversal) was -2.28% (inactive). The growth inhibition was -7.89% (inactive) in assay [10] and -2.46% (inactive) in [11]. Further, the viability increase in [12] was -0.23% (inactive). The RAM network inhibition in assay [16] is 6.89% (inactive).
Consider `NC(=O)CN1CC(c2ccccc2)CC1=O` (configuration not stated), for which the growth inhibition is -5.56% (inactive) in assay [10] and -19.9% (inactive) in assay [11]. Besides, the viability increase in assay [12] was -0.3% (inactive). In addition, the viability in assay [13] was 105% (inactive); in assay [14] it was 98% (inactive). For the same compound, the inhibition in assay [15] is 0.295% (inactive). Further, the RAM network inhibition in assay [16] was 4.63% (inactive).
`Cc1cccc(N2CCc3c2nc2ccccc2c3N)c1`: the inhibition in [1] was 0% (inactive); in assay [8] it was -2.53% (inactive); in assay [9], 7.67% (inactive); in [15], 3.02% (inactive). Besides, the viability is 84.5% in assay [2]; 84.5% (inactive) in assay [4]; 63.9% in [7] (setting [17]); 49.8% in assay [7] (setting [18]); 36.4% (inactive) in assay [13]; 44.5% (inactive) in [14]. For the same compound, the Her2 level in assay [3] is 86% (inactive). The differential viability (reversal) in assay [7] (H69AR cells + 2 uM doxorubicin) was -14.1% (inactive). For the same compound, the growth inhibition in [10] is -1.63% (inactive); in assay [11], -0.635% (inactive). Also, in assay [12], the viability increase was -6.21% (inactive). Also, the RAM network inhibition in [16] is 4.96% (inactive).
Consider `COc1ccc2[nH]c(C)c(CCN3CCC(=O)C(C)C3C)c2c1` (configuration not stated), for which the values for the growth inhibition in [10] and in assay [11] were -4.37% (inactive) and -10.2% (inactive), respectively. The viability increase in assay [12] is -2.73% (inactive). Moreover, the viability in assay [13] was 87.1% (inactive); in assay [14] it was 93.1% (inactive). Besides, the inhibition in assay [15] was 0.27% (inactive). The RAM network inhibition in assay [16] was 3.24% (inactive).
With `O=P(OCC(F)(F)C(F)F)(N1CCCCC1)N1CCCCC1`, the inhibition in [1] is 3% (inactive); in assay [8], 2.67% (inactive); in assay [9], -7.9% (inactive); in assay [15], 0.595% (inactive). The viability in [2] was 104%; in assay [4], 104% (inactive); in assay [5] it was 106% (inactive); in assay [6], 117% (inactive); in assay [7] (setting [17]), 99.9%; in assay [7] (setting [18]) it was 117%. For the same compound, the viability in [13] was 89% (inactive); in assay [14] it was 95.5% (inactive). Further, in [3], the Her2 level is 108% (inactive). Moreover, the differential viability (reversal) in assay [7] (H69AR cells + 2 uM doxorubicin) was 17.1% (inactive). Besides, the figures for the growth inhibition in [10] and in [11] were -8.86% (inactive) and -5.09% (inactive), respectively. In assay [12], the viability increase was -0.61% (inactive). In [16], the RAM network inhibition is 3.2% (inactive).
